# Assay results reported in article PMC11006913.
# Legend:
# Assay in all cases: PBM; 200 nM protein, PBS
# Conditions in all cases: dsDNA, one strand shown
# [1] = target: HOXC10 (Homo sapiens, UniProt Q9NYD6 254-340)
# [2] = target: ALX3 (Homo sapiens, UniProt O95076 139-225, N203Q)
# [3] = target: HOXC10 (Homo sapiens, UniProt Q9NYD6 254-340, K271E)
# [4] = target: ALX3 (Homo sapiens, UniProt O95076 139-225)
# [5] = target: ALX3 (Homo sapiens, UniProt O95076 139-225, L168Q)
# [6] = target: ALX3 (Homo sapiens, UniProt O95076 139-225, L168V)
# [7] = target: ALX3 (Homo sapiens, UniProt O95076 139-225, N203S)
# [8] = target: T1, NKX2-6 (Homo sapiens, UniProt A6NCS4 118-204, R150C)
# T1 sequence: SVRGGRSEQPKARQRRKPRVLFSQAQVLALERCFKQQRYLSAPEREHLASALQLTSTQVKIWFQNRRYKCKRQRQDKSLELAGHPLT
# [9] = target: HOXD13 (Homo sapiens, UniProt P35453 263-343, T313R)
# [10] = target: HOXD13 (Homo sapiens, UniProt P35453 263-343)
# [11] = target: PITX2 (Homo sapiens, UniProt Q99697 72-157)
# Sequence of HOXC10 (Homo sapiens, UniProt Q9NYD6 254-340, K271E) (Q9NYD6 254-340 K271E): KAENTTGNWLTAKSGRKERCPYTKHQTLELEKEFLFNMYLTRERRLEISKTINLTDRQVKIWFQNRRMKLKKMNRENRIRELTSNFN
# Sequence of HOXC10 (Homo sapiens, UniProt Q9NYD6 254-340) (Q9NYD6 254-340): as the sequence (Q9NYD6 254-340 K271E) above, with E18K counted along it
# Sequence of ALX3 (Homo sapiens, UniProt O95076 139-225, L168Q) (O95076 139-225 L168Q): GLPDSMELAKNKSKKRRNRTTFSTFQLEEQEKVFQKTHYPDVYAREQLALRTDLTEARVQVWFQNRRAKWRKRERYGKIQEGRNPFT
# Sequence of ALX3 (Homo sapiens, UniProt O95076 139-225, N203S) (O95076 139-225 N203S): as the sequence (O95076 139-225 L168Q) above, with Q30L, N65S counted along it
# Sequence of HOXD13 (Homo sapiens, UniProt P35453 263-343) (P35453 263-343): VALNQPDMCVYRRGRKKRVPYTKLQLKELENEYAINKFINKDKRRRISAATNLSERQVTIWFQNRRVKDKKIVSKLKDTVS
# Sequence of ALX3 (Homo sapiens, UniProt O95076 139-225) (O95076 139-225): as the sequence (O95076 139-225 L168Q) above, with Q30L counted along it
# Sequence of HOXD13 (Homo sapiens, UniProt P35453 263-343, T313R) (P35453 263-343 T313R): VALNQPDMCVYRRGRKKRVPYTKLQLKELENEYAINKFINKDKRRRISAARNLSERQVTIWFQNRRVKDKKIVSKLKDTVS
# Sequence of ALX3 (Homo sapiens, UniProt O95076 139-225, L168V) (O95076 139-225 L168V): as the sequence (O95076 139-225 L168Q) above, with Q30V counted along it
# Sequence of ALX3 (Homo sapiens, UniProt O95076 139-225, N203Q) (O95076 139-225 N203Q): as the sequence (O95076 139-225 L168Q) above, with Q30L, N65Q counted along it
sequence,measurement,setting,value
AGCTGGCG,binding signal,[1],"9.96 upbm affinity estimate (log intensity, higher = more binding, comparable within an allelic series)"
same,binding signal,[2],"7.77 upbm affinity estimate (log intensity, higher = more binding, comparable within an allelic series)"
same,binding signal,[3],"9.94 upbm affinity estimate (log intensity, higher = more binding, comparable within an allelic series)"
same,binding signal,[4],"7.78 upbm affinity estimate (log intensity, higher = more binding, comparable within an allelic series)"
same,binding signal,[5],"7.68 upbm affinity estimate (log intensity, higher = more binding, comparable within an allelic series)"
same,binding signal,[6],"7.73 upbm affinity estimate (log intensity, higher = more binding, comparable within an allelic series)"
same,binding signal,[7],"7.86 upbm affinity estimate (log intensity, higher = more binding, comparable within an allelic series)"
GAGGCCTC,binding signal,[1],"10.1 upbm affinity estimate (log intensity, higher = more binding, comparable within an allelic series)"
same,binding signal,[8],"9.72 upbm affinity estimate (log intensity, higher = more binding, comparable within an allelic series)"
same,binding signal,[3],"10.1 upbm affinity estimate (log intensity, higher = more binding, comparable within an allelic series)"
GTCATGAA,binding signal,[1],"10.8 upbm affinity estimate (log intensity, higher = more binding, comparable within an allelic series)"
CTTTTTTA,binding signal,[1],"11.2 upbm affinity estimate (log intensity, higher = more binding, comparable within an allelic series)"
AATACTAG,binding signal,[1],"10.7 upbm affinity estimate (log intensity, higher = more binding, comparable within an allelic series)"
CAATATGG,binding signal,[1],"10.7 upbm affinity estimate (log intensity, higher = more binding, comparable within an allelic series)"
same,binding signal,[9],"10 upbm affinity estimate (log intensity, higher = more binding, comparable within an allelic series)"
same,binding signal,[10],"10.5 upbm affinity estimate (log intensity, higher = more binding, comparable within an allelic series)"
CTAGCCAG,binding signal,[1],"10.1 upbm affinity estimate (log intensity, higher = more binding, comparable within an allelic series)"
same,binding signal,[3],"10.1 upbm affinity estimate (log intensity, higher = more binding, comparable within an allelic series)"
CATAAATA,binding signal,[1],"12.1 upbm affinity estimate (log intensity, higher = more binding, comparable within an allelic series)"
same,binding signal,[3],"11.5 upbm affinity estimate (log intensity, higher = more binding, comparable within an allelic series)"
AACCTGCC,binding signal,[1],"10.1 upbm affinity estimate (log intensity, higher = more binding, comparable within an allelic series)"
same,binding signal,[11],"7.89 upbm affinity estimate (log intensity, higher = more binding, comparable within an allelic series)"
same,binding signal,[3],"10.1 upbm affinity estimate (log intensity, higher = more binding, comparable within an allelic series)"
AAGCCTGG,binding signal,[1],"10.1 upbm affinity estimate (log intensity, higher = more binding, comparable within an allelic series)"
same,binding signal,[3],"10 upbm affinity estimate (log intensity, higher = more binding, comparable within an allelic series)"
CAGCGCGG,binding signal,[1],"10 upbm affinity estimate (log intensity, higher = more binding, comparable within an allelic series)"
same,binding signal,[3],"9.95 upbm affinity estimate (log intensity, higher = more binding, comparable within an allelic series)"
CCGGTGAC,binding signal,[1],"10 upbm affinity estimate (log intensity, higher = more binding, comparable within an allelic series)"
same,binding signal,[3],"10 upbm affinity estimate (log intensity, higher = more binding, comparable within an allelic series)"
CCCGGGCG,binding signal,[1],"10.1 upbm affinity estimate (log intensity, higher = more binding, comparable within an allelic series)"
same,binding signal,[3],"10.1 upbm affinity estimate (log intensity, higher = more binding, comparable within an allelic series)"
ATGTGCTA,binding signal,[1],"10.7 upbm affinity estimate (log intensity, higher = more binding, comparable within an allelic series)"
same,binding signal,[3],"10.7 upbm affinity estimate (log intensity, higher = more binding, comparable within an allelic series)"
GGGGCTAC,binding signal,[1],"10.1 upbm affinity estimate (log intensity, higher = more binding, comparable within an allelic series)"
same,binding signal,[3],"10.1 upbm affinity estimate (log intensity, higher = more binding, comparable within an allelic series)"
CTCAGGAA,binding signal,[1],"10.1 upbm affinity estimate (log intensity, higher = more binding, comparable within an allelic series)"
same,binding signal,[3],"10 upbm affinity estimate (log intensity, higher = more binding, comparable within an allelic series)"
AATTGCAA,binding signal,[1],"11.1 upbm affinity estimate (log intensity, higher = more binding, comparable within an allelic series)"
same,binding signal,[3],"11 upbm affinity estimate (log intensity, higher = more binding, comparable within an allelic series)"
ATAAAGAT,binding signal,[1],"11.6 upbm affinity estimate (log intensity, higher = more binding, comparable within an allelic series)"
same,binding signal,[3],"11.1 upbm affinity estimate (log intensity, higher = more binding, comparable within an allelic series)"
GGGCTACC,binding signal,[1],"10 upbm affinity estimate (log intensity, higher = more binding, comparable within an allelic series)"
same,binding signal,[3],"10.1 upbm affinity estimate (log intensity, higher = more binding, comparable within an allelic series)"
ACGCTGGA,binding signal,[1],"9.94 upbm affinity estimate (log intensity, higher = more binding, comparable within an allelic series)"
same,binding signal,[3],"10.1 upbm affinity estimate (log intensity, higher = more binding, comparable within an allelic series)"
ATACTAAT,binding signal,[1],"11.3 upbm affinity estimate (log intensity, higher = more binding, comparable within an allelic series)"
same,binding signal,[3],"11.2 upbm affinity estimate (log intensity, higher = more binding, comparable within an allelic series)"
AACATTAT,binding signal,[1],"11.6 upbm affinity estimate (log intensity, higher = more binding, comparable within an allelic series)"
same,binding signal,[3],"11.3 upbm affinity estimate (log intensity, higher = more binding, comparable within an allelic series)"
AATGGTCC,binding signal,[1],"11 upbm affinity estimate (log intensity, higher = more binding, comparable within an allelic series)"
same,binding signal,[3],"10.9 upbm affinity estimate (log intensity, higher = more binding, comparable within an allelic series)"
